Pf growth 96h – Primary qHTS for delayed death inhibitors of the malarial parasite plastid, 96 hour incubation. P. falciparum luciferase reporter growth, 96 h. Potency, µM (top dose mostly 28.7 µM), for inactives: at the top dose activity change, negative = inhibition, usual class: inhibitors. 6.9% of 320,000 active. AID 504834, 2011; further: potency means the concentration at half of the fitted maximal effect; on the % scale 0 is the no-effect control and ±100 the full control effect
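P. falciparum expressing integrated firefly luciferase grown in erythrocytes (2% hematocrit, 0.05% parasitemia final) with compounds for 96 hours at 37 C, 5% CO2. Growth inhibition read as loss of luminescence after adding luciferase detection reagent.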
Pf growth 48h – Primary qHTS for delayed death inhibitors of the malarial parasite plastid, 48 hour incubation; P. falciparum luciferase growth in erythrocytes, 48 h; Potency, µM (top dose mostly 28.7 µM), without a hit: at the top dose activity change, negative = inhibition, usual class: inhibitors; 5.9% of 310,000 active; further: potency means the concentration at half of the fitted maximal effect; on the % scale 0 is the no-effect control and ±100 the full control effect
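Luciferase-expressing P. falciparum in infected erythrocytes (2% hematocrit, 0.1% parasitemia final) in RPMI 1640/0.5% Albumax were exposed to compound for 48 hours at 37 C, 5% CO2; growth read as luminescence.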
HCMV antiviral – qHTS Assay for inhibitors of the human cytomegalovirus (HCMV). AID 1259415, 2018. HFF cells, HCMV-luciferase reporter, 72 h; hits give low values. activity change, negative = inhibition, % at 57.5 µM. 4.5% of 410,000 active; in the data active means activity change below about -60%; inconclusive means no clear call, values can overlap the other calls; inactive means above about -39%; further: on the % scale 0 is the no-effect control and ±100 the full control effect
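Cell-based, HFFs, 1000 cells/well, 16 h 37C; cpds in DMSO + HCMV-luc, MOI 1 PFU/cell; 72 h 37C; OneGlo luminescence after 5 min RT; norm. to buffer vs Salinomycin 10uM.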
Shiga inhibitor – A qHTS for Small Molecule Inhibitors of Shiga Toxin; Vero cells, Shiga toxin protein synthesis inhibition reporter; inhibition, % at 38.7 µM; 9.2% of 290,000 active; AID 2315, 2010; in the data active means inhibition mostly above about 28%, no sharp cut-off; inactive means mostly below about 43%; further: 0% is about no effect
CHX counter – Cycloheximide Counterscreen for Small Molecule Inhibitors of Shiga Toxin | max response, % | cell reporter, cycloheximide protein synthesis inhibition counterscreen | 12% of 300,000 active; in the data active means max response mostly above about 13%, no sharp cut-off; inactive means mostly below about 14%; further: read at 38.3 µM for the half of the compounds with a filed dose; 0% is about no effect
Numbers without * were called inactive; i = inactive; ? = inconclusive; / = no result shown; [ ] = remark or other dose. Rows were chosen to be rich in hits. Some 20% of all compounds tested hit in one or more screens of this group. Unless noted, the call rests on the fitted dose curve; in most records, active means well fitted inhibition curve with a large enough effect; inconclusive means small, poorly fitted or top-dose-only effect, or another doubt; inactive means no such curve, though single readings can be large or run the other way.

SMILES	Pf growth 96h	Pf growth 48h	HCMV antiviral	Shiga inhibitor	CHX counter
CCc1ccc(CNC(=O)c2c(C)oc3ncnc(N4CCOCC4)c23)cc1	/	/	-61*	/	/
O=C1NCCCN1Cc1ccc(F)cc1	13%	/	9	-4	-1
CS(=O)(=O)c1ccc2nc(NC(=O)CCN3C(=O)c4ccccc4C3=O)sc2c1	52%	-18%	-27	9	11
Cc1ccc(C(=O)Nc2ccnc(-c3cccnc3)n2)cc1	54%	80%	-11	45	36*
Cc1ccc2c(c1)-c1c(cnc3cc(-c4ccc(F)cc4)nn13)CO2	/	/	-5	/	/
CCN(Cc1ccncc1)Cc1ccc(OC)c(OC)c1	-19%	29%	-32	-1	-1
COc1ccccc1-c1cc(C(F)(F)F)nc(S(=O)(=O)CCCC(=O)N2CCOCC2)n1	-2%[5.75 µM]	?	-104*	-24	-4
Clc1ccc(SCCCCN2CCNCC2)cc1	12µM*	?	-29	65	39*
CN(C)CCOc1ncnc2c1oc1ccccc12	/	11%	18	2	1
Cc1ccccc1Oc1ncnc2sccc12	0%	6%	26	-4	-3
O=c1[nH]c(NNC(=S)NC2CCCCC2)nc2c1C1(CCCC1)Cc1ccccc1-2	45%	9%	26	27	-1
Cc1cc(C(=O)Nc2sc3c(c2C#N)CCC(C)C3)no1 (stereo not given)	17%	82%	44	76*	36*
CNc1ccc(Cl)nn1	?	2%	13	-4	1
Cc1cccc(SCC(=O)Nc2ccccc2[N+](=O)[O-])c1	11%	31%	?	38	16*
COc1ccc(Cn2nnnc2C(CC(C)C)N2CCN(c3ccccc3)CC2)cc1 (stereo not given)	12%	7.4µM*	-12	25	-1
Cc1cccc(NC(=O)NCC2CC2)c1	35%	48%	52	37	14*
CCOc1ccc(-n2nc3ccc(N)cc3n2)cc1	43%	-8%	-93*	31*	36*
COC(=O)[C@@]12CCCN1[C@H](c1ccc(-c3ccc(OC)cc3)c(OC)c1)[C@H]1C(=O)N(C)C(=O)[C@H]12	?	8.3µM*	-19	/	/
CCCS(=O)(=O)N1CCCC(C(=O)NCCc2ccc(OC)c(OC)c2)C1 (stereo not given)	-8%	-25%	-1	20	1
Cc1ccc(-n2c(CNC(=O)c3cccs3)nnc2SCC(=O)NO)cc1	?	?	-30	12	-3
COc1cccc(-c2nnc(-c3ccc(C)o3)o2)c1	67%	126%	12	29*	27*
O=C(NC1CCCCCC1)C1c2ccccc2C(=O)N1Cc1ccc(F)cc1 (stereo not given)	/	/	-6	/	/
O=C(c1ccc(Cl)c(Cl)c1)N1CCC(=O)N([C@H](COCc2cccc(C(F)(F)F)c2)Cc2ccccc2)CC1	/	/	17	/	/
O=C(Nc1ccc2c(c1)OCCO2)c1ccc2ccccc2n1	308%	363%	341	45*	39*
O=C(CCSCc1ccccc1Cl)N1CCN(c2ccccn2)CC1	0%	18%	104	44*	41*
SMILES	Pf growth 96h	Pf growth 48h	HCMV antiviral	Shiga inhibitor	CHX counter
Clc1ccc(-c2noc3ncnc(N4CCCCC4)c23)cc1	/	/	-29	/	/
Cc1occc1C(=O)Nc1cccc2ccccc12	-8%	i	170	67*	56*
Cc1ccc(NC(=O)N2CCCC2C(=O)NCC2CCCO2)cc1 (stereo not given)	43%	12%	-30	-13	-3
COCCCn1c(-c2ccc(OC)cc2)nc2nc3ccccc3nc21	/	16%	/	21	23
COc1ccc(Cl)cc1NC(=S)N1CCN(C(=O)C2CCCO2)CC1 (stereo not given)	5%	22%	-21	-9	4
CCC(=O)Nc1ccccc1C(=O)OCc1ccc(C(=O)c2ccccc2)cc1	82%	42%	49	15	25*
COc1ccccc1CN1CCN(Cc2nc(-c3ccccc3)no2)CC1	-4%	0%	2	99*	35*
Cc1ccc(C)c2sc(N)nc12	?	19%	18	1	-3
COc1ccccc1-n1cnnc1SCC(=O)NC1CCCCC1	-18%	?	-83*	/	/
CC(C)C(C(=O)NCc1ccccc1)N(C)Cc1ccc(Cl)c(Cl)c1 (stereo not given)	/	/	-27	/	/
Cc1ccc(-c2sc(-c3ccccc3)nc2CC(=O)Nc2ccccc2F)cc1	-81%	?	?	-5	0
O=C(NCCc1ccccc1)c1ccccc1F	-1%	165%	25	109*	35*
Cc1cc(F)ccc1NC(=O)CN(C)S(=O)(=O)c1ccc(C(=O)N2CCOCC2)s1	/	/	-8	/	/
Nc1ccn(CCCN2CCN(C(=O)C3CC3)CC2)c(=O)n1	/	/	22	/	/
CCOC(=O)C1=C(N)Oc2cc(O)ccc2C1c1cccc(Cl)c1 (stereo not given)	-16%	19%	-31	-8	-2
CCOC(=O)c1cnc2c(ccc3ccccc32)c1Nc1cccc(Cl)c1	/	/	30	/	/
Cc1ccc(-n2ncc3c(=O)n(CC#N)cnc32)cc1C	?	51%	33	40	65*
CSCC[C@H](NC(=O)[C@H](CCCN=C(N)N)NC(=O)[C@@H]1CCCN1C(=O)[C@H](Cc1ccccc1)NC(=O)[C@H](C)NC(=O)[C@H](CC(C)C)NC(=O)[C@H](Cc1ccc(O)cc1)NC(=O)[C@H](CC(N)=O)NC(=O)[C@@H](N)CCSC)C(N)=O	/	/	/	-15	-4
O=C(CC[C@H]1O[C@@H](n2cnc3c(NC(=O)c4ccccc4)ncnc32)[C@H](O)[C@@H]1O)N[C@@H](CO)Cc1c[nH]c2ccccc12	/	/	5	/	/
C[C@@H]1CCC[C@]2(O[C@H](CCO)C[C@H](O)[C@H]2O)O1	-27%	0%	1	-2	7
CC(C)(C)OC(=O)C[C@@H]1C/C=C\C[C@H](CC(=O)N(CCO)Cc2ccccc2)C(=O)N2CCC[C@H]2COC1=O	/	/	0	/	/

Compound activity: PubChem, National Center for Advancing Translational Sciences (NCATS)
